Read-out in assay [1]: Tumor necrosis factor receptor 1 (TNFRSF1A), TNFRSF1A (gene 7132)
Kind of assay: LTEA_HepaRG_TNFRSF1A: Life Technologies and Expression Analysis (LTEA) Assay for Tumor necrosis factor receptor 1 (TNFRSF1A) using HepaRG (AID 2283535). Particulars: mRNA level, 48 h; actives raise or lower the signal. A digest of the protocol: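 Differentiated HepaRG cells in serum-free induction medium, exposed 48 h in duplicate to 8 half-log concentrations up to 100 uM in 0.5% DMSO. TNFRSF1A mRNA by Fluidigm TaqMan qRT-PCR, normalized to ACTB, GAPDH, POLR2A; bidirectional fit.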

Read-out in assay [2]: Thyroid Hormone Responsive (THRSP), THRSP (gene 7069)
As to the kind of experiment: LTEA_HepaRG_THRSP: Life Technologies and Expression Analysis (LTEA) Assay for Thyroid Hormone Responsive (THRSP) using HepaRG (AID 2283536). The note with it: mRNA level, 48 h; actives raise or lower the signal. An outline of the steps: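 THRSP transcript quantified by Fluidigm qRT-PCR against three housekeeping genes after 48 h chemical exposure of HepaRG cells in serum-free induction medium; eight-point half-log series, top 100 uM, 0.5% DMSO vehicle, duplicate wells.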

Read-out in assay [3]: Cellular tumor antigen p53 (Homo sapiens) (UniProt P04637)
As to the kind of experiment: LTEA_HepaRG_TP53: Life Technologies and Expression Analysis (LTEA) Assay for Tumor Protein P53 (TP53) using HepaRG (AID 2283537). The note with it: mRNA level, 48 h; actives raise or lower the signal. An outline of the steps:
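HepaRG, 48 h exposure, top 100 uM, half-log 8-point, 0.5% DMSO vehicle, duplicates. Read: TP53 mRNA by TaqMan qRT-PCR, normalised to ACTB/GAPDH/POLR2A; bidirectional fit vs DMSO.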

Read-out in assay [4]: UDP glucuronosyltransferase (UGT1A1), UGT1A1 (gene 54658)
Kind of assay: LTEA_HepaRG_UGT1A1: Life Technologies and Expression Analysis (LTEA) Assay for UDP glucuronosyltransferase (UGT1A1) using HepaRG (AID 2283538). The note with it: mRNA level, 48 h; actives raise or lower the signal. An outline of the steps: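 mRNA induction or loss of UGT1A1, by TaqMan qRT-PCR, in duplicate HepaRG wells after 48 h exposure to half-log dilutions topping at 100 uM; DMSO (0.5%) served as baseline.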

Read-out in assay [5]: UDP glucuronosyltransferase (UGT1A6), UGT1A6 (gene 54578)
As to the kind of experiment: LTEA_HepaRG_UGT1A6: Life Technologies and Expression Analysis (LTEA) Assay for UDP glucuronosyltransferase (UGT1A6) using HepaRG (AID 2283539). The note with it: mRNA level, 48 h; actives raise or lower the signal. A digest of the protocol: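 Differentiated HepaRG cells, ~100,000/well, were exposed for 48 h in serum-free induction medium with 0.5% DMSO to 8-point half-log series topping at 100 uM, in duplicate. mRNA measured by Fluidigm TaqMan qRT-PCR, normalized to ACTB, GAPDH and POLR2A.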

Assay [6] in a line: ATG_XTT_Cytotoxicity: Cytotoxicity Assessment in the Attagene TRANS-FACTORIAL HepG2 Assay (AID 2283584; active = hit-call score of the fitted dose curve at least 0.9, where 1 is the maximum). A digest of the protocol: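 HepG2 cells transiently transfected with GAL4-UAS multiple reporter units, dosed 24 h; cytotoxicity read by XTT as loss of signal versus DMSO baseline.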
Assay [7] is described as follows: LTEA_HepaRG_LDH_cytotoxicity: Cytotoxicity Assessment in the Life Technologies and Expression Analysis (LTEA) Assay (AID 2283563; active = hit-call score of the fitted dose curve at least 0.9, where 1 is the maximum). An outline of the steps: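 Differentiated HepaRG cells in serum-free induction medium, exposed 48 h in duplicate to 8 half-log concentrations up to 100 uM in 0.5% DMSO. Cytotoxicity from LDH measured in spent medium, fit relative to DMSO.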

Assay [8] can be described thus: TOX21_p53_BLA_p3_viability: Viability Assessment in the Tox21 HCT-116 p53 Agonism Beta-lactamase Assay, Phase 3 (AID 2283593; active = hit-call score of the fitted dose curve at least 0.9, where 1 is the maximum;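 note: cells exposed to compound for 16 h before reading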). A digest of the protocol:
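Cellular ATP was quantified by CellTiter-Glo luminescence, read after 30 min at room temperature. Beforehand, HCT116 cells (4000/well) received compound 5 h post-seeding, 217-fold diluted from DMSO, then incubated 16 h at 37C.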

Read-out in assay [9]: X-box binding protein 1 (XBP1), XBP1 (gene 7494)
As to the kind of experiment: LTEA_HepaRG_XBP1: Life Technologies and Expression Analysis (LTEA) Assay for X-box binding protein 1 (XBP1) using HepaRG (AID 2283540). The note with it: mRNA level, 48 h; actives raise or lower the signal. A digest of the protocol: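 Differentiated human HepaRG cells in serum-free induction medium exposed 48 h in duplicate to eight half-log concentrations up to 100 uM in 0.5% DMSO. XBP1 mRNA measured by Fluidigm TaqMan qRT-PCR, normalized to ACTB, GAPDH, POLR2A; bidirectional fitting against DMSO.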

Values joined by “and” are separate entries in the source; they are usually repeats but may differ in a detail not shown here. Equal entries are not always repeated. Results filed as inconclusive are left out. The source holds several records for some structures; these can differ, active in one and inactive in another. Active and inactive are the calls of the source. Rule for the calls, unless noted: active = hit-call score of the fitted dose curve at least 0.9, where 1 is the maximum; inactive = score below 0.9.

One may read the AC50 as the concentration at which the activity in the assay is half-maximal.

Chain of Cellular tumor antigen p53 (Homo sapiens) (P04637 whole entry, looked up): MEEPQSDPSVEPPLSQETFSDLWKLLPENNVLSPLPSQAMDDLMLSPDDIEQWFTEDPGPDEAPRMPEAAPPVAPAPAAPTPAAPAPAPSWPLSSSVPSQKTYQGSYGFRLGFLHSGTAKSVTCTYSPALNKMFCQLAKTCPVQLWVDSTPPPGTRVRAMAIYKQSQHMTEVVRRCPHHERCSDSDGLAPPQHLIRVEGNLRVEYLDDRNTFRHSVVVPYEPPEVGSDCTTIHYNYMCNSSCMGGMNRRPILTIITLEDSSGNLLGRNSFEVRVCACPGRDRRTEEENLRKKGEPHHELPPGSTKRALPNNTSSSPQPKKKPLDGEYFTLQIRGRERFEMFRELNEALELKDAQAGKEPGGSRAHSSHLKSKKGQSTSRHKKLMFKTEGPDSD

Take `CCCCCCC(C)OC(=O)COc1nc(F)c(Cl)c(N)c1Cl` (centres undefined): the call in assay [1], in assay [2], in [3], in [4] and in [5] was inactive.
Take `S=C(S)NCCNC(=S)S.[Mn+2].[S-]C([S-])=NCCN=C([S-])[S-].[Zn+2]`: the AC50 in assay [1] was 1.21 µM (active) and 2.33 µM (active); in [2], 699 nM (active) and 352 nM (active) and 513 nM (active); in assay [4], 1.25 µM (active) and 1.46 µM (active) and 1.2 µM (active); in assay [5], 2.12 µM (active) and 1.74 µM (active). Also, the result in assay [1] and in assay [6] was inactive.
Turning to `O=C(O)C1(C(=O)Nc2ccc(Cl)cc2Cl)CC1`, the compound was called inactive in assay [1], in assay [3], in assay [4], in assay [7] and in assay [8]. The AC50 in [2] was 78 µM (active); in assay [5], 79.6 µM (active).
On to `CSC(=O)c1cccc2nnsc12`, for which the result in assay [1], in assay [2], in assay [3], in assay [4], in assay [5] and in assay [6] was inactive.
As for `O=C(c1ccc(O)cc1O)c1ccc(O)cc1O`, the call in assay [1], in [2], in [3], in assay [4], in [5] and in assay [6] was inactive.
In the case of `CCCCCOC(=O)COc1cc(N2C(=O)C3=C(CCCC3)C2=O)c(F)cc1Cl`, the result in assay [1], in [2], in assay [4] and in assay [5] was inactive.
For the compound `Cc1nn(C)c(Oc2ccccc2)c1C=NOCc1ccc(C(=O)OC(C)(C)C)cc1`, the call in assay [1] and in [8] was inactive. Further, the AC50 in [2] is 3.57 µM (active); in assay [3], 6.96 µM (active); in assay [4], 2.29 µM (active); in assay [5], 1.61 µM (active).
For `C#C[C@]1(O)CC[C@H]2[C@@H]3CCC4=CC(=O)CC[C@@H]4[C@H]3CC[C@@]21CC`, the compound was called inactive in assay [1], in assay [3], in assay [5], in assay [6] and in [8]. For the same compound, the results for the AC50 in assay [2] and in assay [4] were 0.0275 µM (active) and 0.291 µM (active), respectively.
Consider `CC(=O)[C@H]1CC[C@H]2[C@@H]3CCC4=CC(=O)CC[C@]4(C)[C@H]3CC[C@]12C`, for which the AC50 is 90.6 µM (active) in [1], 37.9 µM (active) in assay [4] and 63.7 µM (active) in assay [5]. The result in assay [2], in assay [3], in [6] and in [8] was inactive.
As to `CCCCOC(=O)C(C)Oc1ccc(Oc2ccc(C(F)(F)F)cn2)cc1` (centres undefined), the compound was classed as inactive in [1], in [2], in assay [3], in assay [4], in assay [5] and in assay [8].
Regarding `CCOC(=O)C(C)Oc1ccc(Oc2cnc3cc(Cl)ccc3n2)cc1` (centres undefined), the compound was called inactive in assay [1], in assay [2], in assay [4], in assay [5] and in [9].
Turning to `c1ccc2[nH]c(-c3cscn3)nc2c1`, the outcome in [1], in assay [2], in assay [5] and in assay [6] was inactive. Moreover, in assay [4], the AC50 was 25.8 µM (active).
Regarding `N[C@@H](Cc1cc(I)c(Oc2ccc(O)c(I)c2)c(I)c1)C(=O)O`, the compound was called inactive in assay [1], in [3], in assay [6] and in assay [8]. Also, the AC50 was 67.4 µM (active) in assay [2], 40 µM (active) in assay [4] and 40 µM (active) in assay [5].
As to `O=C(Nc1ccc([N+](=O)[O-])cc1Cl)c1cc(Cl)ccc1O`, the AC50 in assay [1] was 10.1 µM (active); in assay [4], 3.65 µM (active); in [5], 3.63 µM (active); in [8] it was 159 nM (active) and 156 nM (active). The result in assay [2] and in [3] was inactive.
For the compound `S=C([S-])NCCNC(=S)[S-].[Mn+2]`, the AC50 in [1] was 3.32 µM (active); in assay [2] it was 0.835 µM (active); in assay [4] it was 2.75 µM (active); in assay [5], 3.64 µM (active).
For `CCCCOC(=O)[C@@H](C)Oc1ccc(Oc2ccc(C(F)(F)F)cn2)cc1`, the call in [1], in assay [2], in assay [3], in assay [4], in [5] and in assay [8] was inactive.
As for `CCCOC(=O)NCCCN(C)C`, the compound was classed as inactive in assay [1], in [2], in assay [3], in [4], in assay [5] and in assay [8].
Consider `CCCCC(CC)CN1C(=O)C2C3C=CC(C3)C2C1=O` (centres undefined), for which the compound was called inactive in [1], in assay [3], in assay [5] and in assay [6]. The AC50 in [2] is 22.9 µM (active); in [4], 88.5 µM (active).
Consider `CCOC(=O)NCCOc1ccc(Oc2ccccc2)cc1`, for which the result in assay [1], in assay [4], in assay [5] and in assay [8] was inactive. The figures for the AC50 in assay [2] and in assay [3] were 75.8 µM (active) and 82.8 µM (active), respectively.
For the compound `CCN(Cc1c(F)cccc1Cl)c1c([N+](=O)[O-])cc(C(F)(F)F)cc1[N+](=O)[O-]`, the compound was classed as inactive in assay [1], in assay [5], in [6] and in assay [8]. Moreover, the AC50 in assay [2] was 22.8 µM (active); in assay [3], 30.3 µM (active); in assay [4], 7.12 µM (active).
For the compound `CCN(CC)C(=O)c1cccc(C)c1`, the result in [1], in [2], in assay [5] and in assay [6] was inactive. Further, in [4], the concentration at half-maximal activity (AC50) is 16.5 µM (active).
On to `CCCOC(=O)c1ccc(C(=O)OCCC)nc1`, for which the compound was called inactive in [1], in [2], in assay [3], in [4], in assay [5] and in assay [8].
For `O=C(c1ccccc1)C1CCCCC1`, the compound was classed as inactive in [1], in [2], in assay [3], in assay [4], in [5] and in assay [6].
As to `CCCCOCCOCCOCc1cc2c(cc1CCC)OCO2`, the compound was classed as inactive in assay [1], in [5], in assay [9] and in [7]. The AC50 in assay [2] is 10.7 µM (active); in [4] it was 3.72 µM (active).
Turning to `CCCN(CCC)C(=O)SCC`, the compound was classed as inactive in assay [1], in assay [2], in [3], in assay [4], in [5] and in assay [8].
In the case of `CCC(C)OC(=O)N1CCCCC1CCO` (centres undefined), the compound was called inactive in [1], in assay [2], in [3], in assay [5] and in assay [8]. Besides, the AC50 in assay [4] was 34.2 µM (active).
For `CCOC(=O)C(C)Oc1ccc(Oc2nc3ccc(Cl)cc3o2)cc1` (centres undefined), the call in assay [1], in assay [2], in [3], in assay [4], in assay [5] and in assay [8] was inactive.
For `COC(=O)c1ccc(I)cc1S(=O)(=O)NC(=O)Nc1nc(C)nc(OC)n1`, the call in assay [1], in assay [2], in assay [3], in [5] and in assay [8] was inactive.
Regarding `COc1nc(C)nc(NC(=O)NS(=O)(=O)c2ccccc2OCCCl)n1`, the call in assay [6] was inactive.
Regarding `N#CSCSc1nc2ccccc2s1`, the call in assay [1], in assay [4], in assay [5] and in [6] was inactive. For the same compound, the half-maximal activity concentration (AC50) in [2] is 77.7 µM (active).
Consider `COc1c(Cl)ccc(Cl)c1C(=O)O`, for which the outcome in assay [1], in assay [2], in assay [4] and in assay [5] was inactive.

The values above are taken from PubChem BioAssay (EPA / NIEHS).
